Among the test systems are NCI-H23 lung; NCI-H226 lung; NCI-H322M lung; HOP-62 NSCLC; NCI-H460 lung; HOP-92 NSCLC; NCI-H522 lung; A549/ATCC NSCLC; 786-0 renal; COLO 205 colon.
Holding throughout (test): NCI-60 one-dose screen, 48 h (100 = growth as untreated, 0 = no growth, -100 = all killed)
Holding throughout (details): 10 µM unless noted

Molecules are shown by their SMILES. Several values for one entry are separate records, joined by “and”; a condition that tells them apart may be missing. Identical values can stand only once. About 83,000 compounds went through this panel and 20% of them were active in at least one assay; those are over-represented in the sample as a whole.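 Results are percent growth after 48 hours of single-concentration exposure. 100 means growth as in untreated cells, lower positive values show inhibition; negative values down to -100 show cell death.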 A number with no mark means an inactive call. Activity calls are given as the source filed them. The calls were made as follows: active = growth percent below 10; inactive = the rest.

For the compound `O=C(c1ccc(Cl)cc1)C1[C@H](c2ccccc2Cl)[C@@H](c2ccccc2)NC12C(=O)Nc1ccc(Cl)cc12` (stereo not given in full), the growth with NCI-H23 lung is -70.1% (active); in the test with NCI-H226 lung it was -86.1% (active); in the test on NCI-H322M lung it was -22.1% (active); in the test on HOP-62 NSCLC, -72.4% (active); with NCI-H460 lung, -69.2% (active); in the test on HOP-92 NSCLC it was -75.6% (active). Moreover, the growth with NCI-H522 lung is -50.6% (active); with A549/ATCC NSCLC it was -23% (active); in the test with 786-0 renal, -54.5% (active); in the test on COLO 205 colon, -91.4% (active).
As to `NS(=O)(=O)c1ccc(Nc2nc(SCC(=O)c3ccc(F)cc3)nc3ccccc23)cc1`, the growth in the test on NCI-H23 lung is 41.8%; in the test on NCI-H226 lung, 50.1%; in the test with NCI-H322M lung it was 58.7%; with HOP-62 NSCLC, 54.4%; in the test on NCI-H460 lung it was 36%; with HOP-92 NSCLC, 56.3%. The growth in the test on NCI-H522 lung was 42.1%; in the test with A549/ATCC NSCLC, 53.8%; in the test on 786-0 renal, 68.9%; in the test on COLO 205 colon, 77%.
For the compound `COc1c2c(cc3c1C(CCc1ccccc1)N(C)CC3)OCO2` (stereo not given), the growth in the test on NCI-H23 lung was 5.64% (active); in the test with NCI-H226 lung it was -1.8% (active); in the test with NCI-H322M lung, 28.7%; in the test on HOP-62 NSCLC, 36.6%; with NCI-H460 lung, 1.55% (active); in the test with HOP-92 NSCLC it was 1.44% (active). Besides, the growth in the test with NCI-H522 lung is 11.4%; with A549/ATCC NSCLC, 21.4%; in the test on 786-0 renal it was 12.6%; with COLO 205 colon it was -56.5% (active).
On to `CCCCCCCCc1ccc(C(=O)Nc2cccc(O)c2)cc1`, for which the growth was 78.9% in the test with NCI-H23 lung; 67.8% with NCI-H226 lung; 95.9% in the test with NCI-H322M lung; 101% in the test with HOP-62 NSCLC; 90.5% in the test with NCI-H460 lung; -4.35% (active) in the test with HOP-92 NSCLC. Also, the growth in the test on NCI-H522 lung is 23%; with A549/ATCC NSCLC, 90.3%; in the test with 786-0 renal it was 73.5%; with COLO 205 colon, 121%.
For the compound `Cn1cc(-c2cc3nc(-c4cn(C)c5ncc(Br)cc45)cc(N)n3n2)c2cc(F)ccc21`, the growth was 15.2% with NCI-H23 lung; 10.9% in the test on NCI-H226 lung; 35.3% with NCI-H322M lung; 15% with HOP-62 NSCLC; 20.9% with NCI-H460 lung; -18.3% (active) in the test with HOP-92 NSCLC. For the same compound, the growth was 2.15% (active) in the test on NCI-H522 lung, 0.571% (active) in the test with A549/ATCC NSCLC, -5.13% (active) with 786-0 renal and 51.6% with COLO 205 colon.
In the case of `C=CCSc1nnc(-c2ccc(-c3nc4ccccc4[nH]3)cc2)o1`, the growth with NCI-H23 lung is 89.9%; with NCI-H226 lung, 95.5%; in the test with NCI-H322M lung, 97.7%; with HOP-62 NSCLC it was 84.2%; in the test with NCI-H460 lung it was 87.1%; in the test on HOP-92 NSCLC, 79.1%. Moreover, the growth was 70.4% with NCI-H522 lung, 73.5% with A549/ATCC NSCLC, 77.6% with 786-0 renal and 82.6% in the test on COLO 205 colon.
For the compound `O=C(NNC(=O)c1ccc(OCc2nc3ccc(Cl)cc3[nH]2)cc1)Nc1ccc(Cl)c(Cl)c1`, the growth is 47% in the test on NCI-H23 lung; 93% in the test on NCI-H226 lung; 47.6% in the test on NCI-H322M lung; 65.4% with HOP-62 NSCLC; 27.5% in the test with NCI-H460 lung; 62.1% with HOP-92 NSCLC. The growth is 60.4% in the test with NCI-H522 lung, 60.2% in the test on A549/ATCC NSCLC, 80.8% with 786-0 renal and 105% in the test with COLO 205 colon.
Regarding `Nc1cccc(-n2c(COc3ccc(I)cc3)nc3ccccc32)c1`, the growth in the test with NCI-H23 lung is 75.6% and 99.5%; in the test with NCI-H226 lung, 57.2% and 109%; in the test with NCI-H322M lung it was 94.4% and 96.2%; in the test with HOP-62 NSCLC it was 86.9% and 103%; with NCI-H460 lung, 86.2% and 108%; with HOP-92 NSCLC it was 63.3% and 113%. In addition, the growth with NCI-H522 lung was 81.5% and 107%; with A549/ATCC NSCLC, 104%; with 786-0 renal, 106% and 102%; in the test with COLO 205 colon, 81.4% and 109%.
For `C=CC[n+]1cccc2c3ccccc3ccc21`, the growth with NCI-H23 lung was 27.4%; with NCI-H226 lung it was 58%; with NCI-H322M lung it was 76.7%; in the test with HOP-62 NSCLC it was 44.9%; in the test on NCI-H460 lung, 23.2%; in the test with HOP-92 NSCLC, 52.3%. The growth in the test with NCI-H522 lung was 27.1%; in the test on A549/ATCC NSCLC, 28.1%; in the test on 786-0 renal, 66.2%; with COLO 205 colon it was 28.4%.
In the case of `COc1ccc2c(c1)C(Sc1ccc(F)cc1)c1c(nc(N)c(C#N)c1N)O2` (stereo not given), the growth in the test with NCI-H23 lung is 90.7%; in the test with NCI-H226 lung, 90.9%; with NCI-H322M lung it was 94.4%; in the test on HOP-62 NSCLC it was 111%; in the test with NCI-H460 lung it was 95.7%; in the test with HOP-92 NSCLC it was 116%. For the same compound, the growth in the test with NCI-H522 lung is 78.9%; in the test on A549/ATCC NSCLC it was 96.2%; in the test on 786-0 renal, 80.7%; in the test on COLO 205 colon it was 104%.
Consider `Cc1ccc(C2CC(c3ccc(S(=O)(=O)NCCNc4nc(N(C)C)nc(N5CCOCC5)n4)cc3)=Nc3c(N)nc(N)nc3N2)cc1` (stereo not given), for which the growth in the test with NCI-H23 lung is 72%; in the test with NCI-H226 lung it was 63.8%; in the test on NCI-H322M lung, 77.3%; in the test with HOP-62 NSCLC, 63.9%; in the test with NCI-H460 lung, 53.6%; in the test with HOP-92 NSCLC, -9.13% (active). The growth in the test on NCI-H522 lung was 80.1%; in the test on A549/ATCC NSCLC it was 62.2%; with 786-0 renal, 32.8%; with COLO 205 colon, 72.3%.
Regarding `CC[C@@]12CC(C(=O)OC)=C3Nc4cc5c(cc4[C@@]34CCN(C[C@H]3O[C@H]31)[C@@H]24)[C@@H]1[C@H](O5)[C@@H](O)[C@@]2(CC)CC(C(=O)OC)=C3Nc4cc(O)ccc4[C@@]34CCN1[C@@H]24`, the growth is -53.9% (active) with NCI-H23 lung; -50.9% (active) in the test with NCI-H226 lung; -43% (active) with NCI-H322M lung; -54.4% (active) in the test on HOP-62 NSCLC; -26.6% (active) in the test with NCI-H460 lung; -27.3% (active) in the test on HOP-92 NSCLC. Also, the growth with NCI-H522 lung is -44.9% (active); in the test with A549/ATCC NSCLC, 4.31% (active); in the test with 786-0 renal, -89.3% (active); with COLO 205 colon it was -61.5% (active).
As to `COc1ccc(N=Nc2c(N)nn3c(-c4ccc5c(c4)C=S=C5)ccnc23)cc1`, the growth in the test on NCI-H23 lung is 27%; in the test with NCI-H226 lung, 22.8%; in the test on NCI-H322M lung it was 49.1%; in the test with HOP-62 NSCLC, 42.5%; in the test with NCI-H460 lung, 35.3%; in the test on HOP-92 NSCLC it was 4.83% (active). Further, the growth with NCI-H522 lung was -12.6% (active); in the test on A549/ATCC NSCLC, 43%; in the test with 786-0 renal it was 55.7%; in the test on COLO 205 colon, 54.8%.

Source of the values: PubChem BioAssay (NCI).
